Data published in PubChem BioAssay AID2241 (Broad Institute, 2010).
In all, about 21,000 compounds went through this assay and about 110 (0.52%) were called active.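 How the source made its calls: active means most replicate scores above 10, or exactly half above 10 with mean activity above 10; inconclusive means mean activity below 10 while half the replicates exceed 10; inactive means most replicate scores below 10.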 Only a selection was taken, and actives are over-represented in it overall.

Experiment: caspase activation in A1-primed MEFs – cell-based, CaspaseGlo luminescence, A1 inhibitor project, primary screen (AID 2241);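 further: effector caspase 3 and 7 activity cleaving a DEVD luciferin substrate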
Conditions: MEF A1-2A-BIM cells, caspase-Glo luminescence, 3 h; hits give high values; percent of clofoctol signal, DMSO as zero; concentration not given here

Row | SMILES | caspase activation
1 | CC1N=C(c2ccccc2)c2ccccc2N(CCCOc2ccc(F)cc2)C1=O (stereo not given) | -0.726% (inactive)
2 | Cc1ccc(CSc2nnc(OC(=O)N(C)C)n2-c2cccc(Cl)c2)cc1 | -0.0343% (inactive)
3 | CN[C@@H]1C[C@H]2O[C@@](C)([C@@H]1OC)n1c3ccccc3c3c4c(c5c6ccccc6n2c5c31)C(=O)NC4 | 81% (active)
4 | C[C@H]1O[C@@H](O[C@H]2CC[C@]3(CO)C4CC[C@]5(C)[C@@H](C6=CC(=O)OC6)CC[C@]5(O)[C@@H]4CC[C@H]3C2)[C@H](O)[C@H](O)[C@@H]1O[C@@H]1O[C@H](CO)[C@@H](O)[C@H](O)[C@H]1O (stereo not given in full) | -0.142% (inactive)
5 | CCN(CC)C(=O)c1ccc(N(Cc2ccccc2Cl)S(C)(=O)=O)cc1 | -0.556% (inactive)
